Drawing on publication PMC12136788, this text covers binding signal for 14 molecules.

Where a chain is given by its changes, count along the chain named. Whole data set: some 24,000 sequences, median “enrichment r” near 0.99, cut for the highest 2% near 3.7. The sample as a whole holds a higher share of the highest values than the screen did.

The labels stand for the following.
T1: UNK ZnF1-3 (human, UniProt Q9C0B0 31-174)
T1 sequence: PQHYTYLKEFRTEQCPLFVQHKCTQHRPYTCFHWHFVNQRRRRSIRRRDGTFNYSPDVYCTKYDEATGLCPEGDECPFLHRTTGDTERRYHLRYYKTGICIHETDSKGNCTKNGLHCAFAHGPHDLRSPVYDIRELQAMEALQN

B1: chr11:2981123:2981124:-_ENSG00000205531_ENST00000380542|hu_mus|FALSE|FALSE (ssRNA)
RNA: GGGAGUUCUACAGUCCGACGAUCCUUGUACGUUUUCGUCAGGACAGGAUUGGUGAAGUAGUCGUUGGGUUCAAAGUGAAACUCUAGCACAAAAGACAUAGGUUGUCCAGGGUCUGAAAACUUCACUUUAAUAUCCUGCAGAUGCAACAGAGGAUUGAGCAUCA
B2: chr6:155153589:155153590:+_ENSG00000213079_ENST00000417268|hu_hu|motif|central (ssRNA)
RNA: GGGAGUUCUACAGUCCGACGAUCAGUAACAUUGUCUACGCUUUGUCUUCCAGGAGCUAAAAAAGGUCUUUCUGGUUGACGGAAAAUAUCUCCUGGAGGAAAAGGUCCACGGGGUGGUGGAUGAAGAGCUGAAUCAAGUACCGACAACAGAGGAUUGAGCAUCA
B3: chr1:161298228:161298229:+_ENSG00000143252_ENST00000367975|hu_hu|motif|central (ssRNA)
RNA: GGGAGUUCUACAGUCCGACGAUCCAUGGGAAGAGACCAACUGUAGAUAGUAAUGUGGGGAGACAGAGGACGGUUUGAACCGGUAUUCUUAUUCCAGAACCGCUCCAUCUCUUCUUUGGCCGUGGUUCCCAAAGGAACAGCAUUCAACAGAGGAUUGAGCAUCA
B4: 32561585_32561705_2007_CDS_ENSG00000100852_ENST00000539826|human|control|control (ssRNA)
RNA: GGGAGUUCUACAGUCCGACGAUCUAGUUCUUGGGCAAGGCCAUCCUUCCCUAAAAUAAAAAGGUUAACUUUAUCUAUAUUGGUACUAUCGUGAUAUAAUCUUAAGCGGCCAUGAUCCAACUGUAAAAGACUACUAGCAAGUAACAACAGAGGAUUGAGCAUCA
B5: chr3:139076767:139076768:-_ENSG00000184432_ENST00000507777|hu_mus|motif|central (ssRNA)
RNA: GGGAGUUCUACAGUCCGACGAUCACUUUAAUCAUCCAGAAUAUCUUCAUCCAGAUUAAUGUCUGUUGUGUCAAUAUCCUCGGAUUCCAAGUUAUCCAAAUCAACUUCUAGUUCUAGUAAACUCUUUUCUUCUUUGUGGGUAGUCAACAGAGGAUUGAGCAUCA
B6: chr15:100049815:100049816:+_ENSMUSG00000023026_ENSMUST00000100203|mus_hu|FALSE|FALSE (ssRNA)
RNA: GGGAGUUCUACAGUCCGACGAUCAAUGAGUUAAUAGAACACUGUCCAGCCAGAUGUUAAAUUUAAAAACGUAUAUCUAGUCUAACUUCAAAUAAAUAAAAAAACUUUAUACAUAAUUACACAGUACUGUAGUUUGAAUUUGACCAACAGAGGAUUGAGCAUCA
B7: chr1:58468927:58468928:-_ENSMUSG00000026034_ENSMUST00000148330|mus_mus|mus_mus_mus_hu_False|28_68 (ssRNA)
RNA: GGGAGUUCUACAGUCCGACGAUCAAUUACUGAAAAAGAUGUUCAUUACCUUAGCUAUGUACUUAAUUUAAUAAAGCACCCAAACAAAAUAAACAUGGCAAUAUAAAAAGCUAUACAAUUUACAAAGCUGUACAAAAUAACUUACAACAGAGGAUUGAGCAUCA
B8: chr15:100049815:100049816:+_ENSMUSG00000023026_ENSMUST00000100203|mus_hu|motif|central (ssRNA)
RNA: B6 RNA with U77G, A78G, U82G, A83G
B9: chr5:38529174:38529175:-_ENSMUSG00000029126_ENSMUST00000031009|mus_mus|FALSE|FALSE (ssRNA)
RNA: GGGAGUUCUACAGUCCGACGAUCGAAAAGCUAAAGUAGCCCUGGCUUACCCAAAAUUACAUUUCACUUUGCCCACUGGCUAAUAAAACAAAACAAAACAAAACAAAAAACCCAAACUGCACCUGCAUUCAGGGCUGUACGUGCCAACAGAGGAUUGAGCAUCA
B10: chr10:33190432:33190433:-_ENSG00000150093_ENST00000302278|hu_mus|hu_hu_hu_mus_True|28_68 (ssRNA)
RNA: GGGAGUUCUACAGUCCGACGAUCUACAUUUUCCAAACCUGCAUGUGAAUAAAACCCUGGCCACAGAGCCCUAAAGCUACCCUACUGUGACUAAGAUGCUGCUGCUGUUGCAUUCAGGUUGCAAAAUCCGCCUGAGUAGGAUUCCAACAGAGGAUUGAGCAUCA
B11: chr1:58468927:58468928:-_ENSMUSG00000026034_ENSMUST00000148330|mus_mus|mus_mus_mus_hu_False|68_68 (ssRNA)
RNA: B7 RNA with G109U, C110G, A112U, U113A, C115G
B12: chr1:58468927:58468928:-_ENSMUSG00000026034_ENSMUST00000148330|mus_mus|mus_mus_mus_hu_False|58_68 (ssRNA)
RNA: B7 RNA with C78U, C80U, C84A, G109U, C110G, A112U, U113A, C115G
B13: chr1:58468927:58468928:-_ENSMUSG00000026034_ENSMUST00000148330|mus_mus|mus_mus_mus_hu_False|18_68 (ssRNA)
RNA: GGGAGUUCUACAGUCCGACGAUCAAUUACUGAAAAAGAUGUUCAUUACCUUAGCUAUGUACUUAAUUUAAUAAAGCACCCAAACAAAAUAAACAUGGCAAUAUAAAAAUGUUAAGAAAAUAACUUACUGUACAAAAUAACUUACAACAGAGGAUUGAGCAUCA
B14: chr1:58468927:58468928:-_ENSMUSG00000026034_ENSMUST00000148330|mus_mus|mus_mus_mus_hu_False|1_68 (ssRNA)
RNA: B7 RNA with G109U, C110G, A112U, U113A, C115G, U137A, A138G, U142G

This test concerns the target T1, UNK ZnF1-3. Kind of test: nsRBNS (natural sequence RNA bind-n-seq); RBNS binding buffer (assumed for nsRBNS): 25 mM Tris pH 7.5, 150 mM KCl, 3 mM MgCl2, 0.01% Triton X-100, 500 ug/ml BSA, 20 U/ml SUPERase-In, 4 C; UNK is unkempt and MSI1 is Musashi-1; names of the RNAs are library labels; protein concentration not given here; high values mean tight binding.
B1 returned a binding signal of 0.872 enrichment R. For B2, the binding signal turned out to be 0.663 enrichment R.

For B3, the binding signal is 1.08 enrichment R. Next, B4: 1.31 enrichment R; B5: 0.449 enrichment R.

As to B6, the binding signal was 1.95 enrichment R. B7 returned a binding signal of 0.868 enrichment R.

Take B8: the binding signal turned out to be 4.96 enrichment R. B9 displayed a binding signal of 1.5 enrichment R. The result for B10 reads 1.01 enrichment R; that for B11, 1.87 enrichment R. Next, B12: 3.76 enrichment R; B13: 3.68 enrichment R. The molecule B14 gave a binding signal of 1.68 enrichment R.
